# Laboratory results published in PubChem BioAssay (EPA / NIEHS).
# Inconclusive results are not listed. Calls of active or inactive are those of the source. How the source made its calls: active means hit-call score of the fitted dose curve at least 0.9, where 1 is the maximum; inconclusive means response in the unintended direction; inactive means score below 0.9.
# What was measured:
# [1] = target: human Matrix Metalloproteinase-1 (MMP1), MMP1 (gene 4312) (UniProt P03956); experiment: NVS_ENZ_hMMP1: NovaScreen (NVS) Enzymatic Assay for human Matrix Metalloproteinase-1 (MMP1) (AID 2283181)
# Method in brief: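 Cell-free fluorescent substrate assay of human MMP1, read after 1 h. A single 25 uM duplicate screen was followed by concentration series to a maximum of 50 uM for actives meeting threshold; inhibition analysed against DMSO baseline.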
# [2] = system: rat Monoamine Oxidase, MAO-A, Peripheral (MAOAP), gene 29253; experiment: NVS_ENZ_rMAOAP: NovaScreen (NVS) Enzymatic Assay for rat Monoamine Oxidase, MAO-A, Peripheral (MAOAP) (AID 2283237)
# Method in brief: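 Scintillation counting tracked MAO-A activity in a cell-free rat liver mitochondrial membrane prep, read 1.17 hours after compound addition. Single-point duplicate testing at 25 uM preceded concentration-response follow-up; activity was fitted relative to DMSO.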
# [3] = target: rat Monoamine Oxidase, MAO-B, Peripheral (MAOBP), Maob (gene 25750) (UniProt P19643); experiment: NVS_ENZ_rMAOBP: NovaScreen (NVS) Enzymatic Assay for rat Monoamine Oxidase, MAO-B, Peripheral (MAOBP) (AID 2283242)
# [4] = target: rat Acetylcholinesterase (AChE), Ache (gene 83817) (UniProt P37136); experiment: NVS_ENZ_rAChE: NovaScreen (NVS) Enzymatic Assay for rat Acetylcholinesterase (AChE) (AID 2283233)
# Method in brief: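 Compounds first screened at 25 uM in duplicate, then those passing threshold tested in concentration series up to 50 uM, against AChE from rat brain membranes. Enzyme activity read by absorbance at 0.33 h; inhibition scored versus DMSO.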
# [5] = target: human Neonicotinoid receptor (NNR), CHRNA2 (gene 1135) (UniProt Q15822); experiment: NVS_LGIC_hNNR_NBungSens: NovaScreen (NVS) Ligand-Gated Ion Channel Assay for human Neonicotinoid receptor (NNR) (AID 2283313)
# Method in brief: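 Compounds first screened in duplicate at 25 uM, then actives re-tested in single-replicate dose series up to 50 uM. Binding measured as displacement of specific radioligand from neuroblastoma membrane receptors after 2 h, scintillation read on filters.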
# [6] = target: human Mitogen-Activated Protein Kinase 1 (MAPK 1), MAPK1 (gene 5594) (UniProt P28482); experiment: NVS_ENZ_hMAPK1: NovaScreen (NVS) Enzymatic Assay for human Mitogen-Activated Protein Kinase 1 (MAPK 1) (AID 2283175)
# Method in brief: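 Cell-free recombinant human MAPK1 enzymatic assay, fluorescence/electrophoretic mobility shift read at 1 h; loss of signal vs DMSO. Primary screen in duplicate at 25 uM; actives (e.g. ≥30% inhibition) run as concentration-response up to 50 uM.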
# [7] = target: human p21 Activated Kinase 4 (PAK4), PAK4 (gene 10298) (UniProt O96013); experiment: NVS_ENZ_hPAK4: NovaScreen (NVS) Enzymatic Assay for human p21 Activated Kinase 4 (PAK4) (AID 2283189)
# Method in brief: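 Extracted PAK4 enzyme activity read by fluorescence with mobility-shift separation 1 h after chemical addition. Duplicate single-concentration screen at 25 uM, DMSO as negative control.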
# [8] = target: human Phosphatase and Tensin Homolog (PTEN), PTEN (gene 5728) (UniProt P60484); experiment: NVS_ENZ_hPTEN: NovaScreen (NVS) Enzymatic Assay for human Phosphatase and Tensin Homolog (PTEN) (AID 2283203)
# Method in brief: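 Loss of fluorescent product signal after mobility-shift separation reports PTEN activity, recombinant human enzyme, 1 h after compound addition. Single 25 uM duplicate screen, then concentration-response on actives; DMSO baseline.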
# [9] = target: Protein deacetylase HDAC6 (Homo sapiens) (UniProt Q9UBN7); experiment: NVS_ENZ_hHDAC6: NovaScreen (NVS) Enzymatic Assay for human Histone Deacetylase 6 (HDAC6) (AID 2283164)
# Method in brief: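 Concentration-response runs up to 50 uM followed a duplicate 25 uM single-point screen. Deacetylase activity of recombinant human HDAC6 read by fluorescence after 1 h, with mobility-shift separation of substrate and product; DMSO as baseline.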
# [10] = system: rat Monoamine Oxidase, MAO-A, Central (MAOAC), gene 29253; experiment: NVS_ENZ_rMAOAC: NovaScreen (NVS) Enzymatic Assay for rat Monoamine Oxidase, MAO-A, Central (MAOAC) (AID 2283243);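 further: potency refers to inhibition seen as signal drop below DMSO baseline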
# Method in brief: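 Enzyme from rat brain, cell-free radiodetection format. Counts taken at 1.5 h; activity fitted against DMSO baseline, loss of signal marking inhibition. Confirmatory concentration series followed the 25 uM duplicate screen.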
# [11] = target: human Tyrosine Protein Kinase Receptor Tie-2 (Tie2), TEK (gene 7010) (UniProt Q02763); experiment: NVS_ENZ_hTie2: NovaScreen (NVS) Enzymatic Assay for human Tyrosine Protein Kinase Receptor Tie-2 (Tie2) (AID 2283225)
# Method in brief: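 Substrate and product were separated by mobility shift and detected by fluorescence after a 1-hour reaction with recombinant Tie2. Chemicals passing a 25 uM single-point screen were titrated to a maximum of 50 uM. Results were normalized to DMSO baseline.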
# [12] = target: rat Monoamine Oxidase, MAO-B, Central (MAOBC), Maob (gene 25750) (UniProt P19643); experiment: NVS_ENZ_rMAOBC: NovaScreen (NVS) Enzymatic Assay for rat Monoamine Oxidase, MAO-B, Central (MAOBC) (AID 2283238)
# Method in brief: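 Actives from a duplicate 25 uM screen went on to singleton concentration-response with a 50 uM maximum. Enzyme source was rat brain tissue MAO-B, assayed cell-free. Radiolabelled product was counted by scintillation 1.17 h post-dose, with signal loss relative to DMSO.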
# [13] = target: bovine Gamma-Aminobutyric Acid Type A Receptor BDZ, alpha 1 site (GABARa1), GABRA1 (gene 780973) (UniProt P08219); experiment: NVS_LGIC_bGABARa1: NovaScreen (NVS) Ligand-Gated Ion Channel Assay for bovine Gamma-Aminobutyric Acid Type A Receptor BDZ, alpha 1 site (GABARa1) (AID 2283321)
# Method in brief: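 Bovine cortex membrane preparation, benzodiazepine site on GABA-A alpha1; specific radioligand displacement read after 0.75 h by filtration and scintillation. Screen at 25 uM, then singleton titrations up to 50 uM; DMSO baseline.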
# [14] = target: rat Adenylate Cyclase, Forskolin Stimulated, Adcy5 (gene 64532) (UniProt Q04400); experiment: NVS_ENZ_rACFSKBinding: NovaScreen (NVS) Enzymatic Assay for rat Adenylate Cyclase, Forskolin Stimulated (AID 2283232)
# Method in brief: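 Chemicals were first tested at 25 uM in duplicate, then hits run as concentration series with top concentration 50 uM. Enzyme source was rat forebrain membranes; radiometric filter read-out after 1 h, referenced to DMSO.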
# [15] = target: rat Corticotropin Releasing Factor Receptor (CRF), Crhr1 (gene 58959) (UniProt P35353); experiment: NVS_GPCR_rCRF: NovaScreen (NVS) G Protein-Coupled Receptor Assay for rat Corticotropin Releasing Factor Receptor (CRF) (AID 2283300)
# Method in brief: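 Single-concentration (25 uM, duplicate) radioligand binding on rat cortical membrane preparations, counted by scintillation after 2 h. Activity scored as signal loss relative to DMSO negative control.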
# PPP2CA (gene 5515) = PPP2CA (gene 5515) (UniProt P67775); experiment: NVS_ENZ_hPPP2CA: NovaScreen (NVS) Enzymatic Assay for human Protein Phosphatase 2 Aatalytic subunit Alpha (PPP2CA) (AID 2283199)
# Method in brief: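 Cell-free phosphatase activity: fluorescent substrate turnover by recombinant human enzyme, resolved by mobility shift at 1.33 h. Compounds passing the 25 uM duplicate primary screen were rerun in singleton series with a 50 uM top concentration.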
# [16] = target: human Protein Tyrosine Phosphatase Non-receptor Type 2 (PTPN2), PTPN2 (gene 5771) (UniProt P17706); experiment: NVS_ENZ_hPTPN2: NovaScreen (NVS) Enzymatic Assay for human Protein Tyrosine Phosphatase Non-receptor Type 2 (PTPN2) (AID 2283207)
# Method in brief: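 Activity measured as fluorescence after mobility-shift separation of substrate and product, 1 h after compound. Duplicate single-point 25 uM primary testing, concentration series for actives; inhibition scored as signal loss relative to DMSO baseline.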
# [17] = target: human Protein Tyrosine Phosphatase Receptor Type C (PTPRC), PTPRC (gene 5788) (UniProt P08575); experiment: NVS_ENZ_hPTPRC: NovaScreen (NVS) Enzymatic Assay for human Protein Tyrosine Phosphatase Receptor Type C (PTPRC) (AID 2283212)
# Method in brief: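 Absorbance-based phosphatase activity of human PTPRC protein extracted from yeast was measured 1 h post-dosing. Compounds first tested at 25 uM in duplicate, then those passing threshold in singleton concentration series to 50 uM.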
# [18] = target: Voltage-dependent N-type calcium channel subunit alpha-1B (Rattus norvegicus) (UniProt Q02294); experiment: NVS_IC_rCaChN: NovaScreen (NVS) Ion Channel Assay for rat Calcium Channel, Type N (CaChN) (AID 2283317)
# Chain of Protein deacetylase HDAC6 (Homo sapiens) (Q9UBN7 whole entry, looked up): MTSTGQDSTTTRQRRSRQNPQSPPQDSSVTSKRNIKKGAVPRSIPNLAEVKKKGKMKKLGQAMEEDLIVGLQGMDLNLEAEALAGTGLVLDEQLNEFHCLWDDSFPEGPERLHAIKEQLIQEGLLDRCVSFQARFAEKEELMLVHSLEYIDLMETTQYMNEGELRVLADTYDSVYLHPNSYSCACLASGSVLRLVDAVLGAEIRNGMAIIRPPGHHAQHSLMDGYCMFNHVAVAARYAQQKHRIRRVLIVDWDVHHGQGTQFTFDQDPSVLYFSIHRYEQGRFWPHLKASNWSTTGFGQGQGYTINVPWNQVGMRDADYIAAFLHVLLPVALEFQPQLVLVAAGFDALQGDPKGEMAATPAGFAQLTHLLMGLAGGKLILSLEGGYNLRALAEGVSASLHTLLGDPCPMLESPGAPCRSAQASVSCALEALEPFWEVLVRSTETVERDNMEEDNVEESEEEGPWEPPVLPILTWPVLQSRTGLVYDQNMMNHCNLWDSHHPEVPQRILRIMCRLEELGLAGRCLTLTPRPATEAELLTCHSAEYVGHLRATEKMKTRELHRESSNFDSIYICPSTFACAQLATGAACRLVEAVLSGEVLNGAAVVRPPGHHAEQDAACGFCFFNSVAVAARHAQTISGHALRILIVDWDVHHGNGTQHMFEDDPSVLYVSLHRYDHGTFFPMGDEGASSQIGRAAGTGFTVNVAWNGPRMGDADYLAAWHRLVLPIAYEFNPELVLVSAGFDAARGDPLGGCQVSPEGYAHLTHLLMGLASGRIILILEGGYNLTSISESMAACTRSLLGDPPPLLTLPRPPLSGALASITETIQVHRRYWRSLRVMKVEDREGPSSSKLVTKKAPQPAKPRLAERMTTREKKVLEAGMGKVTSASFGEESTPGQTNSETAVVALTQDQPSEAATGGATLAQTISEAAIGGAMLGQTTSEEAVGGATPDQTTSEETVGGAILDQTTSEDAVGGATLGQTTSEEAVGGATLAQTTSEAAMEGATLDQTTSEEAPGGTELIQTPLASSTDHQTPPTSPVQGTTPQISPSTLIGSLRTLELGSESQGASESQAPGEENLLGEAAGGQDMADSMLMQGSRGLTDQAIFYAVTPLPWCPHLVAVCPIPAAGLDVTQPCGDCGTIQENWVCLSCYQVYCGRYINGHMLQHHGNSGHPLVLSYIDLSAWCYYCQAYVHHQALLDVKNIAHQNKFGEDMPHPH
# Chain of human Matrix Metalloproteinase-1 (MMP1), MMP1 (gene 4312) (P03956 whole entry, looked up): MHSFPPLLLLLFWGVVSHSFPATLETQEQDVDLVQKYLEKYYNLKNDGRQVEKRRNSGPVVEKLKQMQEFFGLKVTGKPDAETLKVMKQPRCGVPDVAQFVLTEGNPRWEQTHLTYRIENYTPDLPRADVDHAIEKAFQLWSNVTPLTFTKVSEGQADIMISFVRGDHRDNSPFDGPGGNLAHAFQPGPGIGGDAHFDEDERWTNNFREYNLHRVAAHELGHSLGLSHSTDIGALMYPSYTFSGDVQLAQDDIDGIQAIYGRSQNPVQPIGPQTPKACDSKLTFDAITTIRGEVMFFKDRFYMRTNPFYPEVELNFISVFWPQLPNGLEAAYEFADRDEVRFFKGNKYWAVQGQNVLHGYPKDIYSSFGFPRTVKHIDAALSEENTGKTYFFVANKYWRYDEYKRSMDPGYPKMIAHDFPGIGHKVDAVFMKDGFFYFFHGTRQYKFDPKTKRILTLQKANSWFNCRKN
# Chain of human Phosphatase and Tensin Homolog (PTEN), PTEN (gene 5728) (P60484 whole entry, looked up): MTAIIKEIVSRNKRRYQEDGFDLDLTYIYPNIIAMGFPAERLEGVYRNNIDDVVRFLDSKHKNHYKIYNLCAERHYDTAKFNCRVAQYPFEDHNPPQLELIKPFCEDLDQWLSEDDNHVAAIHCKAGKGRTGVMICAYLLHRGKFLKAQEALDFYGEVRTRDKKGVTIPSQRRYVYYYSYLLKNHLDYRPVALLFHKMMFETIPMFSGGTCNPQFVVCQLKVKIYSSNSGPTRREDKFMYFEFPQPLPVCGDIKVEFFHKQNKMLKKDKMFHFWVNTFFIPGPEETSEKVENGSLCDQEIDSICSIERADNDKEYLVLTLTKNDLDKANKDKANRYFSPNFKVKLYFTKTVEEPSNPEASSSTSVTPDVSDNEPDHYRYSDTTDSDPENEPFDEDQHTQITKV
# Chain of rat Adenylate Cyclase, Forskolin Stimulated, Adcy5 (gene 64532) (Q04400 whole entry, looked up): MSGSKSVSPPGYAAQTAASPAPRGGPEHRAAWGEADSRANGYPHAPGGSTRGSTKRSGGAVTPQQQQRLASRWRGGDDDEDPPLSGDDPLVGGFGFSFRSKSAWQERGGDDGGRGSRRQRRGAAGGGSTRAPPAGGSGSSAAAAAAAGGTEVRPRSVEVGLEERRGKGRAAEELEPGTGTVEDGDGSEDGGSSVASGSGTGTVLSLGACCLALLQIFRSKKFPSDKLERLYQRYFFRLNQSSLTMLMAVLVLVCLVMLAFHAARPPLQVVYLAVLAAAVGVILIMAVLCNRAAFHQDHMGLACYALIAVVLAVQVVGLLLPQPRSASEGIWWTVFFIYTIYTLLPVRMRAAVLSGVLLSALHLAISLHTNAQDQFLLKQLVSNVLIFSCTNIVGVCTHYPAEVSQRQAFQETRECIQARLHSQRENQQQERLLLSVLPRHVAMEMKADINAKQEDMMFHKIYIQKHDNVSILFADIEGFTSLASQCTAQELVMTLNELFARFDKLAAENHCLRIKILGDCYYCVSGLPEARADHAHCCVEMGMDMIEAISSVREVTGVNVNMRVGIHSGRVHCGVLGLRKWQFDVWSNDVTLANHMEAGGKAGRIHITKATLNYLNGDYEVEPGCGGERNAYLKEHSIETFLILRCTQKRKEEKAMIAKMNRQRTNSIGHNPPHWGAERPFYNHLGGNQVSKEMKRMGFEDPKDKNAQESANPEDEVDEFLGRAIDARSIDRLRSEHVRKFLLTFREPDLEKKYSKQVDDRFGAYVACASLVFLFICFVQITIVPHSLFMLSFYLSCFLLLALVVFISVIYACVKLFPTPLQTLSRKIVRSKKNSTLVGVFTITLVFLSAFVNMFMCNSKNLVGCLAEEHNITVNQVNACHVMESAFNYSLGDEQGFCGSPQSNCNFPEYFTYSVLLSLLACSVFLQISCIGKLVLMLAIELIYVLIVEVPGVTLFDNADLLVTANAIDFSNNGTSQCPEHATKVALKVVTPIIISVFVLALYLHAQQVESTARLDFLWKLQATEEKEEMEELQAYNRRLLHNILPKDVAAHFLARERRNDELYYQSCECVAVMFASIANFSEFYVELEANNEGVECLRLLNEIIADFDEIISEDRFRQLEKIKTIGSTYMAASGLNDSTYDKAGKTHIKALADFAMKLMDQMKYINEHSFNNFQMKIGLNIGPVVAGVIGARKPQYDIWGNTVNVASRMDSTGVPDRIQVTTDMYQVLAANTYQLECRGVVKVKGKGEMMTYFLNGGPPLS
# Chain of rat Acetylcholinesterase (AChE), Ache (gene 83817) (P37136 whole entry, looked up): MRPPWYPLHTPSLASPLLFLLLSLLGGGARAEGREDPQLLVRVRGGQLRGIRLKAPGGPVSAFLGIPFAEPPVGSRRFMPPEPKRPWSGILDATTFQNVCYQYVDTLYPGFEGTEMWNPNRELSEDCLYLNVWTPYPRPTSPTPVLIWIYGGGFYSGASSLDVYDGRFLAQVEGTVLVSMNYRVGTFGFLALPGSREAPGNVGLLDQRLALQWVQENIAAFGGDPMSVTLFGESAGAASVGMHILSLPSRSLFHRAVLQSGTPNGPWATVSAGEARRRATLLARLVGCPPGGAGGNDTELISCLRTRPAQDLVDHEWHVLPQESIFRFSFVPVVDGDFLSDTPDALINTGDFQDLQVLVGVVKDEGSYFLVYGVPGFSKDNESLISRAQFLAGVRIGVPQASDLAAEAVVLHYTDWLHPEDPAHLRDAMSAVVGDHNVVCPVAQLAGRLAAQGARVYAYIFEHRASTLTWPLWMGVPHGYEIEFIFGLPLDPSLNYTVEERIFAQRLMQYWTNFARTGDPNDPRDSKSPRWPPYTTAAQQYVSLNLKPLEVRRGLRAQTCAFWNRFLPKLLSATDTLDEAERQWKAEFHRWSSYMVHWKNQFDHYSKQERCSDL
# Chain of rat Monoamine Oxidase, MAO-B, Peripheral (MAOBP), Maob (gene 25750) (P19643 whole entry, looked up): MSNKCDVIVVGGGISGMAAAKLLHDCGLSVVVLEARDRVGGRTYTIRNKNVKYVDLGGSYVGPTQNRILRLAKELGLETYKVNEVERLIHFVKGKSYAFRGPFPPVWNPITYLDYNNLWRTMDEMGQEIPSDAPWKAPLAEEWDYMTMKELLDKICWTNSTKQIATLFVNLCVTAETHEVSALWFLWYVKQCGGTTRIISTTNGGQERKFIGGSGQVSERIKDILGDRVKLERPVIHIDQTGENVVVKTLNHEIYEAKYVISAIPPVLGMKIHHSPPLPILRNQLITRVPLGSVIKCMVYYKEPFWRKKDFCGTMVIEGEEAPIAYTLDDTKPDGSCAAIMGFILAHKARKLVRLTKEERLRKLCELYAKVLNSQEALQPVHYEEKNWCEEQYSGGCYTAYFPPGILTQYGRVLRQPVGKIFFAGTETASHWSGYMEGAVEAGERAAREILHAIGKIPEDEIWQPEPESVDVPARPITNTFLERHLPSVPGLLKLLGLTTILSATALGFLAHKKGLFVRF
# Chain of human Neonicotinoid receptor (NNR), CHRNA2 (gene 1135) (Q15822 whole entry, looked up): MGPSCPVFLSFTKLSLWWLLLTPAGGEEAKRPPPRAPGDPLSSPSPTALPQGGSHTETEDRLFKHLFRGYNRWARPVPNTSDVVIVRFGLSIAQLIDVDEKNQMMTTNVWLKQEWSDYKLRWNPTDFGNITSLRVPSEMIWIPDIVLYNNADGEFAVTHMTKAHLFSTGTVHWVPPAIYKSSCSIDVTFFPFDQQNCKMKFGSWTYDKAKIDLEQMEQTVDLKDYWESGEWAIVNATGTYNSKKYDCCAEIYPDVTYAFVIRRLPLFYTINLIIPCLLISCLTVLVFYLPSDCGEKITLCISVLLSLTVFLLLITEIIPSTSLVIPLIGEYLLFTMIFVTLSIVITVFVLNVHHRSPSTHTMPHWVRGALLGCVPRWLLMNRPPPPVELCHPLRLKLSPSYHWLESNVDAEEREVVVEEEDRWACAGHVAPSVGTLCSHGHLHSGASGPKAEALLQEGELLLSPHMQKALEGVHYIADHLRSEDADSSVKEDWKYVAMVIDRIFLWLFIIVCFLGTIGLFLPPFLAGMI
# Chain of rat Monoamine Oxidase, MAO-B, Central (MAOBC), Maob (gene 25750) (P19643 whole entry, looked up): as the sequence (P19643 whole entry, looked up) above
structure (smiles),measurement,setting,value
CCc1cc(SCc2sc(-c3ccc(C(F)(F)F)cc3)nc2CN2CCN(c3ccc(OC)cc3)CC2)ccc1OCC(=O)O,AC50,[1],1.06 µM (active)
same,AC50,[2],25 µM (active)
same,outcome,[3],inactive
CC(C)(c1cc(Br)c(O)c(Br)c1)c1cc(Br)c(O)c(Br)c1,outcome,[1],inactive
Cn1cnc2c1c(=O)[nH]c(=O)n2C,outcome,[1],inactive
same,outcome,[4],inactive
same,AC50,[5],15.4 µM (active)
CC(=O)Oc1ccccc1C(=O)O,outcome,[1],inactive
c1ccc2ccccc2c1,outcome,[6],inactive
same,outcome,[7],inactive
same,outcome,[8],inactive
CC(N)=O,outcome,[9],inactive
same,outcome,[3],inactive
same,outcome,[10],inactive
O=C(O)c1cccc(C(=O)O)c1,AC50,[1],13 µM (active)
same,outcome,[2],inactive
CCC(C)c1ccccc1O (stereo unspecified),AC50,[1],11.9 µM (active)
C#C[C@]1(O)CC[C@H]2[C@@H]3CCC4=CC(=O)CC[C@@H]4[C@H]3CC[C@@]21C,outcome,[9],inactive
same,outcome,[11],inactive
same,outcome,[12],inactive
same,AC50,[13],1.27 µM (active)
COC(=O)c1ccccc1O,outcome,[1],inactive
Cc1occc(=O)c1O,outcome,[9],inactive
same,outcome,[14],inactive
CCc1cc(C2=C(C(=O)O)N(c3ccccc3C(F)(F)F)S(=O)(=O)c3ccccc32)cc2c1OCO2,AC50,[1],12.3 µM (active)
C1CCC(SSC2CCCCC2)CC1,outcome,[9],inactive
same,outcome,[8],inactive
same,outcome,[15],inactive
CC(=O)S[C@H](C(=O)N[C@H]1Cc2ccccc2[C@H]2CCC[C@@H](C(=O)O)N2C1=O)C(C)C,outcome,[1],inactive
CCc1nn(C2CCCCC2)c2cc(C3(C#N)CCC(C(=O)O)CC3)ccc12 (stereo unspecified),AC50,[1],12.1 µM (active)
CCN(Cc1cccc(S(=O)(=O)O)c1)c1ccc(C(=C2C=CC(=[N+](CC)Cc3cccc(S(=O)(=O)O)c3)C=C2)c2ccccc2S(=O)(=O)[O-])cc1,outcome,[1],inactive
same,outcome,PPP2CA (gene 5515),inactive
CC(C)c1cccc(C(C)C)c1NC(=O)NS(=O)(=O)c1cc(C(C)(C)O)co1,AC50,[1],37.1 µM (active)
O=P(OC(CCl)CCl)(OC(CCl)CCl)OC(CCl)CCl,outcome,[1],inactive
same,outcome,[14],inactive
c1ccc2n[nH]nc2c1,outcome,[1],inactive
same,outcome,[16],inactive
CCCCC(CC)COC(=O)CC(C(=O)OCC(CC)CCCC)S(=O)(=O)O (stereo unspecified),outcome,[1],inactive
same,AC50,[17],25 µM (active)
CO[C@@H]1COCC[C@@H]1N[C@@H]1CC[C@@](C(=O)N2CCc3ncc(C(F)(F)F)cc3C2)(C(C)C)C1,outcome,[1],inactive
Cc1ccc(S(=O)(=O)NC(=O)NN2CCCCCC2)cc1,AC50,[1],6.9 µM (active)
CCCCCCCCCC,outcome,[1],inactive
same,outcome,[8],inactive
same,outcome,[4],inactive
same,outcome,[10],inactive
same,outcome,[18],inactive
